In PubChem BioAssay (EPA / NIEHS):
Activity calls are given as the source filed them. Rule for the calls: active = hit-call score of the fitted dose curve at least 0.9, where 1 is the maximum; inactive = score below 0.9.

What was measured:
[1] = APR_HepG2_CellCycleArrest_24hr: Apredica 24-hour HepG2 Assay for Cell Cycle Arrest (AID 2282905); details: imaging, actives raise or lower the signal;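 note: cell cycle arrest scored as ratio of 2N to 4N nuclear DNA content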
In short: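 Step one: dose HepG2 with test compounds, 0.39–200 uM, 0.5% DMSO, 24 hr. Step two: fix, permeabilize, stain nuclei with Hoechst 33342. Step three: image six fields per well at 20x, quantify DNA content, fit bidirectionally relative to DMSO.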

[2] = APR_HepG2_NuclearSize_24hr: Apredica 24-hour HepG2 Assay for Nuclear Size (AID 2282907); details: high-content imaging, actives raise or lower the signal
In short: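 After fixation and permeabilization, 24-hr-treated HepG2 cells were stained with Hoechst 33342 and imaged on an ArrayScan (20x). Doses spanned 0.39–200 uM in duplicate. Nuclear diameter changes in either direction were fitted relative to 0.5% DMSO controls.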

[3] = APR_HepG2_CellLoss_24hr: Apredica 24-hour HepG2 Assay for Cell Loss (AID 2282908); details: high-content imaging;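 for AC50: fit in both directions so a hit may be cell loss or gain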
In short: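 Duplicate wells received compound at ten concentrations (0.39–200 uM; final DMSO 0.5% v/v). After fixation with formaldehyde, nuclei stained with Hoechst 33342 were imaged at 20x. Loss or gain of cell count was fitted relative to DMSO controls.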

[4] = APR_HepG2_MicrotubuleCSK_24hr: Apredica 24-hour HepG2 Assay for Microtubule CSK Stabilty (AID 2282909); details: HepG2 microtubule cytoskeleton imaging, actives raise or lower the signal
In short: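 Microtubule stability is scored from tubulin immunofluorescence in fixed HepG2 cells imaged at 20x. Cells receive ten compound concentrations up to 200 uM for 24 h; taxol and DMSO serve as positive and negative controls.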

[5] = APR_HepG2_MitoticArrest_24hr: Apredica 24-hour HepG2 Assay for Mitotic Arrest (AID 2282910); details: high-content imaging, actives raise or lower the signal
In short: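 Treatment lasted 24 hr in the human HepG2 line at 0.39–200 uM, solvent held at 0.5% DMSO. Fixed cells were stained with Hoechst 33342 and anti-phospho-histone H3, imaged at 20x, and analysed by gain- or loss-of-signal fitting against DMSO.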

[6] = APR_HepG2_MitoMembPot_24hr: Apredica 24-hour HepG2 Assay for Mitochondrial Membrane Potential (AID 2282911); details: imaging, actives raise or lower the signal
In short: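 Mitochondrial membrane potential imaged via MitoTracker Red CMXRos (250 nM, 30 min pre-fixation) in fixed HepG2 cells with Hoechst nuclear identification. Ten concentrations 0.39–200 uM, 24 h treatment, 0.5% DMSO; CCCP as positive control.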

[7] = APR_HepG2_MitoMass_24hr: Apredica 24-hour HepG2 Assay for Mitochondrial Mass (AID 2282912); details: high-content imaging, actives raise or lower the signal
In short: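 Readout: fluorescence of MitoTracker Red CMXRos (250 nM, added 30 min pre-fixation) in fixed HepG2 cells imaged by HCS. Exposure lasted 24 hr at 0.39–200 uM; increases and decreases were both fitted relative to DMSO.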

[8] = APR_HepG2_p53Act_24hr: Apredica 24-hour HepG2 Assay for p53 Activation (AID 2282913); details: high-content imaging, actives raise or lower the signal;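 note: p53 protein immunofluorescence averaged per cell in HepG2 with Hoechst nuclei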
In short: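 Fluorescence imaging of formaldehyde-fixed HepG2 cells labelled for p53 and with Hoechst, 24 h after dosing (0.39–200 uM, duplicate wells, 0.5% v/v DMSO). Signal fitted in both directions relative to DMSO.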

[9] = APR_HepG2_CellCycleArrest_72hr: Apredica 72-hour HepG2 Assay for Cell Cycle Arrest (AID 2282914); details: high-content imaging, actives raise or lower the signal
In short: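 Read-out: nuclear DNA content from Hoechst 33342 high-content imaging (20x, six fields/well) after 3.7% formaldehyde fixation, fitted bidirectionally against DMSO. Treatment was 72 h in HepG2, ten concentrations 0.39–200 uM, duplicate, 0.5% DMSO.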

[10] = APR_HepG2_CellLoss_72hr: Apredica 72-hour HepG2 Assay for Cell Loss (AID 2282915); details: high-content imaging
In short: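 HepG2 cells were exposed for 72 hr to compounds at 0.39–200 uM (ten concentrations, duplicate) in 0.5% v/v final DMSO. Nuclei were stained with Hoechst 33342 after 3.7% formaldehyde fixation, imaged at 20x, and counted; fits bidirectional versus DMSO.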

Measured: AC50

COc1ccc(/C=C/S(=O)(=O)NC(=O)c2ccc(C)cc2Cl)cc1
active: [1] 102 µM | [6] 14.7 µM
not listed: [10]
inactive: all other assays above

O=C(O)CC(O)C(=O)O (stereo not drawn)
not listed: [4] | [8]
inactive: all other assays above

CC(=O)OC[C@H]1O[C@@](COC(C)=O)(O[C@H]2O[C@H](COC(C)=O)[C@@H](OC(C)=O)[C@H](OC(C)=O)[C@H]2OC(C)=O)[C@@H](OC(C)=O)[C@@H]1OC(C)=O
not listed: [4] | [6] | [8]
inactive: all other assays above

CCOC(=O)CC(CC(=O)OCC)(OC(C)=O)C(=O)OCC
active: [9] 82.1 µM | [10] 45.8 µM
not listed: [2] | [7]
inactive: all other assays above

CCOC(=O)c1ccc(C2CCC(NC[C@H](O)COc3ccc(O)c(NS(C)(=O)=O)c3)CC2)cc1 (stereo partly drawn)
active: [3] 32.3 µM | [5] 27.5 µM | [8] 26.2 µM | [10] 25 µM
inactive: [1] | [2] | [9]

CC(O)CN(CCN(CC(C)O)CC(C)O)CC(C)O (stereo not drawn)
not listed: [2] | [10]
inactive: all other assays above

COCCOc1cc2cc(C(=O)NC3CCN(C(C)C)CC3)n(CC(=O)Nc3ccc(Cl)cn3)c2cn1
inactive: [1] | [2] | [9]
active: [3] 74 µM | [5] 89.4 µM

O=C(O)c1cccc(N(Cc2cccnc2)c2ccc(OC(F)F)c(OC(F)F)c2)c1
inactive: [1] | [2] | [9]
active: [3] 43.6 µM | [5] 10.4 µM | [7] 13.3 µM | [8] 5.63 µM

CCNc1ccccc1
not listed: [4] | [7]
inactive: all other assays above

CC(C)CCCCCCOC(=O)c1ccc(C(=O)OCCCCCCC(C)C)c(C(=O)OCCCCCCC(C)C)c1
not listed: [4] | [8] | [10]
inactive: all other assays above

O=C(NS(=O)(=O)/C=C/c1ccccc1)c1ccc(F)cc1Cl
inactive: [1] | [2] | [3] | [5] | [7] | [9]

COC(=O)c1ccccc1O
not listed: [4] | [6] | [7]
inactive: all other assays above

CC(=O)c1ccc2c(c1)[C@H](NC(=O)c1ccc(F)cc1)[C@@H](O)C(C)(C)O2
inactive: [1] | [3] | [4] | [5] | [6] | [9]

COc1ccc2sc(C(=O)Nc3nnn[nH]3)c(OC(C)C)c2c1
active: [10] 39.9 µM
not listed: [2] | [7]
inactive: all other assays above

CCn1nc(Cc2ccccc2)cc1C1CCN(C[C@H]2C[C@H](N(C)[C@@H](C(=O)O)C(C)C)C[C@@H]2c2cccc(F)c2)CC1
inactive: [3] | [4] | [5] | [6] | [9]
active: [1] 46.3 µM

CCN(C(=O)c1cc(C)cc(OC[C@H](C)Nc2ccncc2)c1)C(C)C
not listed: [4] | [10]
inactive: all other assays above

CCCCCCc1ccc(O)cc1O
active: [1] 89.8 µM | [3] 103 µM | [5] 95.4 µM | [7] 125 µM | [10] 71.5 µM
inactive: [2] | [9]

Cc1ccc(C)c(O)c1
not listed: [4] | [6] | [7]
inactive: all other assays above

O=C1CCCCCN1
not listed: [2] | [10]
inactive: all other assays above

CCCCCCCCCCCCc1ccccc1
not listed: [4] | [8]
inactive: all other assays above

C=CC(=C)CCC=C(C)C
not listed: [2]
inactive: all other assays above

CN(C)c1ccc(Cc2ccc(N(C)C)cc2)cc1
active: [6] 55.9 µM | [9] 50.8 µM
inactive: [1] | [3] | [4] | [5] | [7]

Cc1ccc(N)cc1O
active: [6] 0.917 µM
not listed: [2] | [7] | [10]
inactive: all other assays above

COc1cccc(-c2ccc(/C=C\CN3CCCCCC3)cc2Cl)c1
inactive: [6]
active: [1] 87.1 µM | [2] 59.5 µM | [3] 74.8 µM | [5] 28.5 µM | [7] 23.8 µM | [8] 30.8 µM | [9] 84.2 µM

CCCCC(CC)COC(=O)c1ccc(C(=O)OCC(CC)CCCC)cc1 (stereo not drawn)
active: [9] 32.4 µM
not listed: [4] | [8]
inactive: all other assays above

CC1=CC(=O)CC(C)(C)C1
not listed: [4]
inactive: all other assays above

COC(=O)CC(=O)OC
inactive: [1] | [2] | [3] | [5] | [7] | [9]

Cc1[nH]cnc1C[C@H]1CCc2c(C)c3ccccc3n2C1=O
active: [1] 146 µM | [3] 55.7 µM | [9] 69.7 µM
inactive: [2] | [5] | [6] | [7]

C1N2CN3CN1CN(C2)C3
not listed: [4] | [7]
inactive: all other assays above

Cn1c(=O)cc(Oc2ccc(F)cc2F)c2cnc(NCC(C)(C)O)nc21
active: [9] 112 µM
not listed: [2]
inactive: all other assays above
